PubChem BioAssay (Tox21)
Results filed as inconclusive are left out. Activity calls are given as the source filed them. Unless noted, the call rests on the fitted dose curve.

Assays:
[1] = biological target: Peroxisome proliferator-activated receptor delta (Homo sapiens) (UniProt Q03181); test: qHTS assay to identify small molecule agonists of the peroxisome proliferator-activated receptor delta (PPARd) signaling pathway (AID 743212); further: on the % scale 0 is the no-effect control and ±100 the full control effect
Method in brief: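 Quantitative high-throughput agonist screen in a HEK293H beta-lactamase reporter line under UAS control. Compounds in DMSO, at 37 C. Fluorescence read after 2 h with FRET substrate at room temperature.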

[2] = biological target: Peroxisome proliferator-activated receptor delta (Homo sapiens) (UniProt Q03181); test: qHTS assay to identify small molecule antagonists of the peroxisome proliferator-activated receptor delta (PPARd) signaling pathway (AID 743215; active means well fitted inhibition curve with a large enough effect in the signal ratio in the repeat runs, not every such curve was filed as active; the % refers to the signal ratio;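 further: cells stimulated with agonist L165041 at 300 nM final during compound exposure; series mostly up to about 62 µM; on the % scale 0 is the no-effect control and ±100 the full control effect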)
Method in brief: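 Antagonist-mode beta-lactamase reporter screen: HEK293H cells with UAS-bla under PPARd control, stimulated by 300 nM L165041 (final) alongside test compound for 17 h at 37 C, then FRET fluorescence after 2 h substrate incubation.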

[3] = qHTS assay to identify small molecule agonists of the farnesoid-X-receptor (FXR) signaling pathway - cell viability counter screen (AID 743218; active means well fitted curve in the direction sought with a large enough effect in the repeat runs; an effect the other way counts as inactive or inconclusive; further: on the % scale 0 is the no-effect control and ±100 the full control effect; nearly all actives have a fitted effect of over 45% in size)
Method in brief: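 In GeneBLAzer FXR-UAS-bla HEK 293T cells, compounds act for 16 h at 37 C. Cell viability is then scored in the reporter wells by CellTiter-Glo, 30 min at RT, luminescence.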

[4] = qHTS assay to identify small molecule antagonists of the farnesoid-X-receptor (FXR) signaling pathway - cell viability counter screen (AID 743221; active means well fitted cell-killing curve with a large enough effect in the repeat runs, not every such curve was filed as active; further: on the % scale 0 is the no-effect control and ±100 the full control effect; nearly all actives have a fitted effect of over 50% in size)
Method in brief: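 Multiplexed counter screen: viability of FXR-bla HEK 293T cells under agonist stimulation by chenodeoxycholic acid (50 uM, final) and test compound for 16 h at 37 C, measured by CellTiter-Glo luminescence in the reporter wells.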

[5] = qHTS assay to identify small molecule agonists of the vitamin D receptor (VDR) signaling pathway - cell viability counter screen (AID 743224; active means well fitted curve in the direction sought with a large enough effect in the repeat runs; an effect the other way counts as inactive or inconclusive; further: series mostly up to about 63 µM; on the % scale 0 is the no-effect control and ±100 the full control effect; nearly all actives have a fitted effect of over 50% in size)
Method in brief: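 VDR-bla cell line, quantitative HTS format; 16 h compound incubation (37C, 5% CO2); ATP-based CellTiter-Glo luminescence measured in the reporter assay wells.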

[6] = qHTS assay to identify small molecule agonists of the NFkB signaling pathway - cell viability counter screen (AID 1159515); further: series mostly up to about 61 µM; on the % scale 0 is the no-effect control and ±100 the full control effect; nearly all actives have a fitted effect of over 55% in size
Method in brief: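 Viability in NFkB-bla ME-180 cells was measured by CellTiter-Glo luminescence, 30 min room temperature, in wells already treated 5 hr with compounds and read for reporter FRET.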

[7] = qHTS assay to identify small molecule agonists of the endoplasmic reticulum stress response signaling pathway (AID 1159516; active means well fitted activation curve with a large enough effect in the signal ratio in the repeat runs, not every such curve was filed as active; the % refers to the signal ratio; further: on the % scale 0 is the no-effect control and ±100 the full control effect)
Method in brief: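 ER stress element reporter (bla) in HeLa. 1,500 cells/well, overnight attachment; 5 hr compound; 2 hr RT substrate; dual-emission fluorescence.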

[8] = qHTS assay to identify small molecule agonists of the endoplasmic reticulum stress response signaling pathway - cell viability counter screen (AID 1159517);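 further: HeLa cells carrying an ER stress response element beta-lactamase reporter; series mostly up to about 61 µM; on the % scale 0 is the no-effect control and ±100 the full control effect; nearly all actives have a fitted effect of over 50% in size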
Method in brief: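 Counter-screen wells were identical to the reporter wells. Cells were plated at 1,500 per well and dosed for 5 hr, then read for luminescence 30 min after CellTiter-Glo addition.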

[9] = qHTS assay to identify small molecule antagonists of the retinoid-related orphan receptor gamma (ROR-gamma) signaling pathway - cell viability counter screen (AID 1159520; active means well fitted curve in the direction sought with a large enough effect in the repeat runs; an effect the other way counts as inactive or inconclusive; further: on the % scale 0 is the no-effect control and ±100 the full control effect; nearly all actives have a fitted effect of over 50% in size)
Method in brief: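 Tet-on ROR gamma CHO cells were given compounds for 2 hr, then doxycycline hyclate at 1 uM final, and incubated 16 hr at 37 C. Viability was measured as ATP content by CellTiter-Glo luminescence.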

[10] = biological target: Nuclear receptor ROR-gamma (Homo sapiens) (UniProt P51449); test: qHTS assay to identify small molecule antagonists of the retinoid-related orphan receptor gamma (ROR-gamma) signaling pathway (AID 1159521; active means well fitted curve in the direction sought with a large enough effect in the repeat runs; an effect the other way counts as inactive or inconclusive)
Method in brief: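 Cells were plated, rested 4 h at 37 C, exposed to compounds for 2 h, then given 1 uM final doxycycline hyclate to induce RORγ expression. After 16 h, ONE-Glo luminescence from the ROR response element reporter was measured.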

[11] = qHTS assay to identify small molecule agonists of the AP-1 signaling pathway - cell viability counter screen (AID 1159525); further: nearly all actives have a fitted effect of over 55% in size
Method in brief: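 AP-1-bla ME-180 cells in Opti-MEM with 0.5% dialyzed FBS, compound exposure 5 h at 37 C in 15-point titration. Viability read in the same wells as ATP content by CellTiter-Glo luminescence, normalised to tetra-n-octylammonium bromide and DMSO controls.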

[12] = qHTS assay to identify small molecule agonists of the AP-1 signaling pathway (AID 1159526); further: on the % scale 0 is the no-effect control and ±100 the full control effect
[13] = biological target: Retinoic acid receptor RXR-alpha (Homo sapiens) (UniProt P19793); test: qHTS assay to identify small molecule agonists of the RXR signaling pathway (AID 1159527); further: on the % scale 0 is the no-effect control and ±100 the full control effect; nearly all actives have a fitted effect of over 35% in size
Method in brief: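 Cells plated at 2,000/well, rested 5 hr at 37 C, pin-dosed with DMSO compound solutions, incubated 16 hr, then loaded with B/G FRET substrate for 2 hr at RT before dual-emission fluorescence reading.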

[14] = qHTS assay to identify small molecule agonists of the peroxisome proliferator-activated receptor delta (PPARd) signaling pathway - cell viability counter screen (AID 743211; active means well fitted curve in the direction sought with a large enough effect in the repeat runs; an effect the other way counts as inactive or inconclusive; further: on the % scale 0 is the no-effect control and ±100 the full control effect; nearly all actives have a fitted effect of over 55% in size)
Method in brief: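 Counter screen for cytotoxicity run in parallel with the PPARd reporter screen. Beta-lactamase reporter HEK293H cells exposed to compounds 17 h; ATP-based CellTiter-Glo luminescence quantified viability.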

[15] = biological target: Bile acid receptor (Homo sapiens) (UniProt Q96RI1); test: qHTS assay to identify small molecule antagonists of the farnesoid-X-receptor (FXR) signaling pathway (AID 743217; active means well fitted inhibition curve with a large enough effect in the signal ratio in the repeat runs, not every such curve was filed as active; the % refers to the signal ratio; further: on the % scale 0 is the no-effect control and ±100 the full control effect)
Method in brief: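 Beta-lactamase reporter under UAS control in HEK 293T cells; compound exposure 16 h at 37 °C in the presence of chenodeoxycholic acid (50 uM final); signal from B/G FRET substrate after 2 h at room temperature.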

[16] = biological target: Bile acid receptor (Homo sapiens) (UniProt Q96RI1); test: qHTS assay to identify small molecule agonists of the farnesoid-X-receptor (FXR) signaling pathway (AID 743220; active means well fitted activation curve with a large enough effect in the signal ratio in the repeat runs, not every such curve was filed as active; the % refers to the signal ratio; further: on the % scale 0 is the no-effect control and ±100 the full control effect)
Method in brief: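 Beta-lactamase reporter under UAS control in GeneBLAzer FXR HEK 293T cells (5000/well) measured with LiveBLAzer FRET substrate after 2 h at room temperature. Compound exposure lasted 16 h at 37C.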

[17] = biological target: Vitamin D3 receptor (Homo sapiens) (UniProt P11473); test: qHTS assay to identify small molecule agonists of the vitamin D receptor (VDR) signaling pathway (AID 743222); further: on the % scale 0 is the no-effect control and ±100 the full control effect
Method in brief: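 Agonist activity measured in VDR-bla reporter cells. Exposure 16 h, 37C, 5% CO2; detection by B/G FRET substrate, 2 h RT.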

[18] = biological target: Vitamin D3 receptor (Homo sapiens) (UniProt P11473); test: qHTS assay to identify small molecule antagonists of the vitamin D receptor (VDR) signaling pathway (AID 743223; active means well fitted inhibition curve with a large enough effect in the signal ratio in the repeat runs, not every such curve was filed as active; the % refers to the signal ratio; further: on the % scale 0 is the no-effect control and ±100 the full control effect)
Method in brief: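 Cells carrying a VDR-driven beta-lactamase reporter (VDR-bla) were co-treated with compound and 3 nM final 1alpha,25-dihydroxyvitamin D3 for 16 h at 37C; reporter activity was measured as FRET substrate fluorescence after 2 h at room temperature.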

[19] = qHTS assay to identify small molecule antagonists of the vitamin D receptor (VDR) signaling pathway - cell viability counter screen (AID 743225; active means well fitted curve in the direction sought with a large enough effect in the repeat runs; an effect the other way counts as inactive or inconclusive)
Method in brief: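 HEK293T VDR-bla; cpd + 1a,25-(OH)2D3 3 nM final, 16 h 37C/5% CO2; B/G FRET substrate 2 h RT; then CellTiter-Glo 30 min RT, luminescence.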

[20] = qHTS assay to identify small molecule antagonists of the peroxisome proliferator-activated receptor delta (PPARd) signaling pathway - cell viability counter screen (AID 743213; active means well fitted curve in the direction sought with a large enough effect in the repeat runs; an effect the other way counts as inactive or inconclusive)
Method in brief: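 Viability counter-screen, qHTS format: PPARd-bla HEK293H, L165041 300 nM final, 17 h compound exposure at 37 C, CellTiter-Glo luminescence after 30 min RT.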

Sequence of Vitamin D3 receptor (Homo sapiens) (P11473 whole entry, looked up): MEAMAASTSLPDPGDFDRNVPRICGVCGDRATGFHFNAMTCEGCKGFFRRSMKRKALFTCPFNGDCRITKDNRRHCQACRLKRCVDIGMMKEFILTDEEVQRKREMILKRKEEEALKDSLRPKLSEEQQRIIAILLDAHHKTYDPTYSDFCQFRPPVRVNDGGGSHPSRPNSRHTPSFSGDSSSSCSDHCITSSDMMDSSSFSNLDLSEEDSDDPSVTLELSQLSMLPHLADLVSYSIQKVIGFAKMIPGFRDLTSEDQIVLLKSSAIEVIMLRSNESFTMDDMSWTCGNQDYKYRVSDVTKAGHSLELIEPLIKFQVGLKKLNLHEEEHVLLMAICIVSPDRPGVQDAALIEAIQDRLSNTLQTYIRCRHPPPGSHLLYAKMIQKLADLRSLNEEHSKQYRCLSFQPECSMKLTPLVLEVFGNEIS
Sequence of Bile acid receptor (Homo sapiens) (Q96RI1 whole entry, looked up): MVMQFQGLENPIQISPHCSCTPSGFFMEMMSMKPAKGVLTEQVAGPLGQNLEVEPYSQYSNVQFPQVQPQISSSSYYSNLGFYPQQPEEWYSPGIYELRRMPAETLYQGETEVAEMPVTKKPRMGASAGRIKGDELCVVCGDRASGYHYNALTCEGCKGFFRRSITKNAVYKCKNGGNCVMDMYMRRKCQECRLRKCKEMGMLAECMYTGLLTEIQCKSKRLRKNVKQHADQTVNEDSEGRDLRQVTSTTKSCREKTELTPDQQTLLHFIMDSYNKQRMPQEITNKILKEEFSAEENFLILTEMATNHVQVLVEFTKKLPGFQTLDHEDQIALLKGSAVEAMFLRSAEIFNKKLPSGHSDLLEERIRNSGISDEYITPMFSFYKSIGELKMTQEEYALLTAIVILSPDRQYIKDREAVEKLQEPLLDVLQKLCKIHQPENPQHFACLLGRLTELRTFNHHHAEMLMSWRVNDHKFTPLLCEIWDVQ
Sequence of Retinoic acid receptor RXR-alpha (Homo sapiens) (P19793 whole entry, looked up): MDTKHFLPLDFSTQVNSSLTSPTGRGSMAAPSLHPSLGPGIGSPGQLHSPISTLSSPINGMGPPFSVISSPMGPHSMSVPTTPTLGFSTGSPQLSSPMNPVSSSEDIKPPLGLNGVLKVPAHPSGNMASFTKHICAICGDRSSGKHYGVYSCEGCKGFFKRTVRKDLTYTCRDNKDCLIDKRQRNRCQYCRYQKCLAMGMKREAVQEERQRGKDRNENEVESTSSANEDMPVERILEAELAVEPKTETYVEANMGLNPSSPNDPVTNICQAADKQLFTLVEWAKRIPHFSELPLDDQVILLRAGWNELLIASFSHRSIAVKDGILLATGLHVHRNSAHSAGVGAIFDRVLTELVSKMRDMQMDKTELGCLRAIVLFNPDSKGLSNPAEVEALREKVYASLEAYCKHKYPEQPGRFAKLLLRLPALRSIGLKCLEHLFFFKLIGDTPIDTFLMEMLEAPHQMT
Sequence of Peroxisome proliferator-activated receptor delta (Homo sapiens) (Q03181 whole entry, looked up): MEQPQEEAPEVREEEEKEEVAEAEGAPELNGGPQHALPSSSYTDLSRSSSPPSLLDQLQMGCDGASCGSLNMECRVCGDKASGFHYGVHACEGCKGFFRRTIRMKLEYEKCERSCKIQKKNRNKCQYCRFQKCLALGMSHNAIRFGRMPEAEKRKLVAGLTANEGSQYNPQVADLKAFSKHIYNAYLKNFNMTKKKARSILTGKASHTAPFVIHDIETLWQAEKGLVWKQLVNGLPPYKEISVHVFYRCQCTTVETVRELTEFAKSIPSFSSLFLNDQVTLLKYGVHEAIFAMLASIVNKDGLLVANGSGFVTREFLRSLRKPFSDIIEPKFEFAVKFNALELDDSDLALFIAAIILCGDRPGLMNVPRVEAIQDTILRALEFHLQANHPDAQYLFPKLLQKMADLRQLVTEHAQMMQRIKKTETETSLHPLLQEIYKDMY

COc1ccccc1N1CCN(CC(O)COc2cc(OC)c(OC)c(OC)c2)CC1 (stereo unspecified)
inactive: outcome [1] | outcome [2] | outcome [3] | outcome [4] | outcome [5] | outcome [6] | Potency [7] | outcome [8] | outcome [9] | outcome [10] | outcome [11] | Potency [12] | Potency [13]

CCC(C)c1nccnc1OC (stereo unspecified)
inactive: outcome [14] | outcome [1] | outcome [2] | outcome [15] | outcome [3] | outcome [16] | outcome [4] | outcome [17] | outcome [18] | outcome [5] | outcome [19] | outcome [6] | Potency [7] | outcome [8] | outcome [10] | outcome [11] | Potency [12] | Potency [13]

O=C(O)Cc1c(Cl)ccc(Cl)c1Cl
inactive: outcome [14] | outcome [1] | outcome [20] | outcome [2] | outcome [15] | outcome [3] | outcome [16] | outcome [4] | outcome [5] | outcome [19] | outcome [6] | Potency [7] | outcome [8] | outcome [9] | outcome [10] | Potency [12] | Potency [13]

O=C(O)COc1ccc2ccccc2c1
inactive: outcome [20] | outcome [15] | outcome [3] | outcome [16] | outcome [4] | outcome [17] | outcome [18] | outcome [19] | outcome [6] | Potency [7] | outcome [8] | outcome [9] | outcome [10] | outcome [11] | Potency [12] | Potency [13]

CC(C)(Sc1cc(C(C)(C)C)c(O)c(C(C)(C)C)c1)Sc1cc(C(C)(C)C)c(O)c(C(C)(C)C)c1
inactive: outcome [1] | outcome [20] | outcome [2] | outcome [3] | outcome [4] | outcome [17] | outcome [18] | outcome [5] | outcome [6] | Potency [7] | outcome [8] | outcome [9] | outcome [10] | Potency [12] | Potency [13]

COC(=O)c1ccc(C(=O)O)cc1
inactive: outcome [14] | outcome [1] | outcome [20] | outcome [2] | outcome [15] | outcome [3] | outcome [16] | outcome [4] | outcome [17] | outcome [18] | outcome [5] | outcome [19] | outcome [6] | Potency [7] | outcome [8] | outcome [9] | outcome [10] | Potency [12] | Potency [13]

CC(C)(C)C(=O)CCc1ccc(Cl)cc1
inactive: outcome [14] | outcome [1] | outcome [20] | outcome [2] | outcome [3] | outcome [4] | outcome [17] | outcome [18] | outcome [5] | outcome [19] | outcome [6] | Potency [7] | outcome [8] | outcome [10] | outcome [11] | Potency [12] | Potency [13]

COc1cc(NS(=O)(=O)c2ccc(N)cc2)ncn1
inactive: outcome [14] | outcome [1] | outcome [20] | outcome [2] | outcome [3] | outcome [4] | outcome [6] | Potency [7] | outcome [8] | outcome [10] | outcome [11] | Potency [12] | Potency [13]

CCCCCCCCCCCCCC(=O)OCC
inactive: outcome [1] | outcome [20] | outcome [4] | outcome [17] | outcome [18] | outcome [5] | outcome [19] | outcome [6] | Potency [7] | outcome [8] | outcome [9] | outcome [10] | Potency [12] | Potency [13]

CCNC(=O)C(C)OC(=O)Nc1ccccc1 (stereo unspecified)
inactive: outcome [14] | outcome [20] | outcome [15] | outcome [3] | outcome [16] | outcome [4] | outcome [17] | outcome [18] | outcome [5] | outcome [19] | outcome [6] | Potency [7] | outcome [8] | outcome [9] | outcome [10] | Potency [12] | Potency [13]

C[C@@H]1CC[C@@]2(OC1)O[C@H]1C[C@H]3[C@@H]4CC[C@H]5C[C@@H](O)CC[C@]5(C)[C@H]4CC(=O)[C@]3(C)[C@H]1[C@@H]2C
inactive: activity change, negative = cytotoxicity [14] 5.8% [at 5.95 µM] | activation [1] 0.168% [at 5.95 µM] | viability change, negative = cytotoxic [20] 11.9% [at 6.26 µM] | ratio activity, negative = inhibition [2] 2.62% [at 6.26 µM] | activity change, negative = inhibition [15] 10.4% [at 5.95 µM] | viability change, negative = cytotoxic [3] 12.5% [at 5.95 µM] | activation [16] 2.31% [at 5.95 µM] | activity change, negative = cytotoxicity [4] 4.76% [at 5.95 µM] | activity change, negative = cytotoxicity [5] 4.49% [at 5.95 µM] | viability change, negative = cytotoxic [19] -3.49% [at 6.95 µM] | activity, negative = cytotoxic [6] 6.74% [at 6.95 µM] | activation [7] 3.05% [at 6.95 µM] | activity change, negative = cytotoxicity [8] -1.94% [at 6.95 µM] | activity change, negative = inhibition [10] 0.0168% [at 8.39 µM] | viability change, negative = cytotoxic [11] 2.16% [at 6.97 µM] | activation [12] -4.54% [at 6.97 µM] | activation [13] 2.2% [at 6.98 µM]

CCCCCCCOC(C)=O
inactive: outcome [14] | outcome [1] | outcome [20] | outcome [2] | outcome [4] | outcome [17] | outcome [5] | outcome [19] | outcome [6] | Potency [7] | outcome [8] | outcome [9] | outcome [10] | Potency [12] | Potency [13]
